Results: PubChem BioAssay AID624330 (Southern Research Specialized Biocontainment Screening …, 2012)
In all, about 340,000 compounds went through this assay and about 2,100 (0.62%) were called active.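 How the source made its calls: active means first-screen hits whose inhibition reached a set limit at any dose in the follow-up dose series; inconclusive means inhibition above the set first-screen limit but never retested; inactive means the rest.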 Not all results are given here. Measured potencies and affinities stand elsewhere.

target: Rac GTPase-activating protein 1 (Homo sapiens) (UniProt Q9H0H5); assay: blockers of MgcRacGAP-driven Rac1 GTP hydrolysis – biochemical, ADP Hunter fluorescence, primary and confirmatory, confirmation (AID 624330); conditions: MgcRacGAP-stimulated Rac1 GTP hydrolysis, at 30 µM, active compounds read high, GST-tagged Rac1 F28L mutant substrate;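 further: fluorescence reports GDP produced by GAP-driven GTP hydrolysis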
Sequence (Q9H0H5 whole entry, looked up): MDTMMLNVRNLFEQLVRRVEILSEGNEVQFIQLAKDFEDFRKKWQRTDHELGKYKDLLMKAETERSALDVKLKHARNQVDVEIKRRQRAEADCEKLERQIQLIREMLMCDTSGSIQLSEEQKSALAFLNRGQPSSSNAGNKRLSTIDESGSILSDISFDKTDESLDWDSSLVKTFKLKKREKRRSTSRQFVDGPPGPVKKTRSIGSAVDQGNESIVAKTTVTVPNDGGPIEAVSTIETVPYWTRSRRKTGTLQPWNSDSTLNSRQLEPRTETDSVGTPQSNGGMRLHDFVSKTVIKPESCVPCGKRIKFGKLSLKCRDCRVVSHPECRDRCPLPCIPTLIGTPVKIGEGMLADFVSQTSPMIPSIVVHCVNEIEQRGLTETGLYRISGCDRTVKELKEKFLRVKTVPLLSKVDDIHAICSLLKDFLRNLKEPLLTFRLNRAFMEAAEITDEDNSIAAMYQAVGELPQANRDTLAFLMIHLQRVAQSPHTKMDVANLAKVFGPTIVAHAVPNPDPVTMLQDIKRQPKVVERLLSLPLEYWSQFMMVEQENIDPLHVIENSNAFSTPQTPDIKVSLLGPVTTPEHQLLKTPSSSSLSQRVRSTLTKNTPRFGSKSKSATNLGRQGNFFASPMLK

inhibition, inactive:
C[C@@H](NC(=O)C[C@@H]1C[C@@H]2c3cc(NS(=O)(=O)c4ccc(F)cc4)ccc3O[C@@H]2[C@@H](CO)O1)c1ccccc1 14.8%
CCN1/C(=C2\C(=O)N(C)C(=S)N2C)C=Cc2cc(C)ccc21 30.1%
CCN1/C(=C2/SC(=S)N(C)C2=O)C=Cc2cc(C)ccc21 1.56%
CC(C)CNC(=S)NC1CC2CCCC(C1)N2Cc1cccs1 (stereo unspecified) -4.03%
CCOC(=O)Nc1cc(NC(=O)OCC)c(C)nc1C 9.52%
Cc1ccc(Nc2ncnc3c2oc2ccccc23)cc1 11.9%
CCc1nc(Nc2ccc(F)cc2)c2oc3ccccc3c2n1 10.5%
CCc1nc(Nc2ccncc2)c2oc3ccccc3c2n1 9.44%
CC(=O)c1ccc(Nc2ncnc3c2oc2ccccc23)cc1 5.82%
CCc1nc(Nc2ccccc2)c2oc3ccccc3c2n1 7.79%
CCc1nc(SCC(=O)N2CCN(c3ccccc3)CC2)c2oc3ccccc3c2n1 18.4%
c1ccc(Nc2ncnc3c2oc2ccccc23)cc1 13%
c1ccc2c(c1)oc1c(Nc3ccc(CN4CCOCC4)cc3)ncnc12 14.1%
COc1ccc(NC(=O)Nc2nnc(CC(=O)NCc3ccccc3)s2)cc1 -13.3%
COc1cc(C(=O)N2CCN(c3ccc([N+](=O)[O-])cc3)CC2)ccc1OCc1c(C)noc1C 12.9%
COc1cc(NC(=O)Cn2cnc(S(=O)(=O)N3CCCCC3)c2)cc(OC)c1OC 1.97%
O=C(NCc1ccccc1)c1cc(=O)c2ccccc2o1 3.22%
CSC[C@H]1CN(Cc2ccccc2)C(=O)[C@@H]1CC(=O)Nc1ccc(Br)cc1 11%
COCCCn1c(SCC(=O)NC(C)(C)C)nnc1-c1cccs1 9.91%
O=C(N/N=C/c1ccc(C(F)(F)F)cc1)c1ccncc1 5.6%
Fc1ccc(Nc2ncnc3ccccc23)cc1 9.64%
Cc1ccc(Nc2ncnc3ccccc23)cc1 12.6%
COc1ccc(-c2nsc(SCC(=O)NCC3CCCO3)n2)cc1 (stereo unspecified) 5.33%
O=C1C2C3C=CC(CC3)C2C(=O)N1c1ccc([N+](=O)[O-])cc1 (stereo unspecified) 12.6%
COc1ccnc(NCc2cccc(C(F)(F)F)c2)c1C#N -0.963%
COc1cccc(Cn2nc(C(=O)O)c3ccccc3c2=O)c1 0.46%
CCn1c2ccccc2c2cc(NC(=O)c3ccc([N+](=O)[O-])cc3)ccc21 8.32%
Cn1ccc(=O)c2cc([N+](=O)[O-])ccc21 9.86%
Cc1csc(SCC(=O)NC2CCC(C)CC2)n1 (stereo unspecified) -6.91%
O=C(c1ccco1)N1CCN=C1SCc1cccnc1 4.28%
CC(=O)Nc1ccc(NC(=O)C(C)Oc2ccc(Cl)cc2Cl)cc1 (stereo unspecified) 1.91%
CC(Oc1ccc(Cl)cc1Cl)C(=O)Nc1cccc(O)c1 (stereo unspecified) 9.91%
O=C(Nc1ccc(S(=O)(=O)N2CCOCC2)cc1)c1ccc(S(=O)(=O)N2CCOCC2)cc1 0.49%
O=C(O)[C@H]1CCCC[C@H]1C(=O)Nc1ccc(S(=O)(=O)N2CCOCC2)cc1 4.65%
O=C(O)C1CCCCC1C(=O)Nc1ccc(S(=O)(=O)N2CCCC2)cc1 (stereo unspecified) 6.7%
CCN(CC)c1ccc(NC(=O)c2ccc3c(c2)OCO3)c(C)c1 24.3%
NC(=O)c1ccc(NC(=O)COC(=O)c2ccc3c(c2)OCO3)cc1 2.24%
CCC(=O)Nc1ccc(NC(=O)c2ccc3c(c2)OCO3)cc1 11.5%
O=C(COC(=O)c1ccc2c(c1)OCO2)Nc1ccccc1 4.56%
CC(=O)Nc1ccc(C(=O)Nc2ccc(S(=O)(=O)N3CCOCC3)cc2)cc1 -2.26%
CCC[C@@H](CN1CCC[C@H]1CN1C(N)=NC[C@@H]1Cc1ccccc1)N1C[C@@H]([C@H](C)CC)N(CCCC2CCCC2)C1=N 12.3%
COc1ccccc1CNC(=O)COC(=O)Cc1c[nH]c2ccccc12 4.99%
CC1CCCC(C)N1CCCNC(=O)CN1C(=O)c2cccnc2Oc2ccc(Cl)cc21 (stereo unspecified) 6.32%
CCC(C)N1CCCCC1C(=O)Nc1c(C)cc(C)cc1C (stereo unspecified) 2.22%
CCc1ccc(NC(=O)CCc2nc3ccccc3[nH]2)cc1 10.8%
COc1ccc(Br)cc1CNc1ccc(S(N)(=O)=O)cc1 0.46%
COc1ccc(Br)cc1CNc1ccccc1 26%
CC(C)n1c(SCC(=O)Nc2nncs2)nnc1C1CC1 4.43%
NC(=O)C[C@H](NC(=O)c1ccc(Cl)cc1)C(=O)OCc1ccccc1 8.75%
COc1cccc(NC(=O)C(=O)c2cn(CC(=O)N3CCCC3)c3ccccc23)c1 10%
CC(C)n1c(-c2ccco2)csc1=Nc1cccnc1 11.3%
CCN=c1scc(-c2ccco2)n1/N=C/c1ccc(O)cc1 13.7%
C=CCN=c1scc(-c2ccco2)n1/N=C/c1ccc(O)c(O)c1O -25.9%
COc1ccc(O)c(/C=N/n2c(-c3ccco3)csc2=Nc2cccnc2)c1 14.5%
CCN=c1scc(-c2ccc(F)cc2)n1/N=C/c1ccccn1 9.08%
CN=c1scc(-c2ccccc2F)n1/N=C/c1ccc(O)c(O)c1O -8.6%
COCCN=c1scc(-c2ccco2)n1/N=C/c1ccc(O)c(O)c1O -21.8%
CCN=c1scc(-c2ccco2)n1/N=C/c1ccc(OC)c(O)c1 28%
CCCCc1ncc(CN2CCC(n3nccc3NC(=O)C(OC)c3ccccc3)CC2)[nH]1 (stereo unspecified) 8.08%
O=C(CN1CCN(Cc2ccccc2)C1=O)NCc1ccc(Cl)cc1 3.73%
NC(=O)COc1ccc(C(=O)NCC2(N3CCOCC3)CCCCC2)cc1 4.65%
Cc1ccc([C@H]2C[C@@H](O)[C@H](n3cc(COC(=O)c4ccccc4)nn3)CN2Cc2cccs2)cc1 -0.67%
COc1ccccc1NC(=O)c1ccc(NC(=O)COC(=O)c2cncc(Br)c2)cc1 5.46%
CC(C)CC1C(C#N)=C(N)OC2=C1C(=O)CC(c1ccccc1)C2 (stereo unspecified) -2.75%
COc1ccc(CCn2c(-c3cc([N+](=O)[O-])cc([N+](=O)[O-])c3)nc3nc4ccccc4nc32)cc1 4.41%
CN(Cc1cnccn1)C(=O)C1CCC(=O)N(CCc2ccc(Cl)cc2)C1 (stereo unspecified) 8.49%
COc1ccc(CCNC(=O)N2CCOCC2)cc1 14.2%
COC(=O)c1ccc(OCC(O)CN2CCOCC2)cc1 (stereo unspecified) -9.81%
CN1CCN(NC(=O)NC2CCCCC2)CC1 2.74%
COc1cc(NC(=O)c2cccs2)ccc1NC(=O)Cc1ccccc1 4.97%
N#Cc1cccc(NC(=O)CNc2cccc(S(=O)(=O)N3CCCC3)c2)c1 -1.55%
O=C(Nc1cccc(S(=O)(=O)N2CCOCC2)c1)c1c2c(nc3ccccc13)CCC2 11.9%
COC(c1ccccc1)c1nnc(CCC(=O)NCc2ccc3ncccc3c2)o1 (stereo unspecified) 9.84%
CCCN1CNC(=S)N(c2ccc(C)cc2C)C1 16.6%
CC(C)N(Cc1cc2ccccc2[nH]c1=O)C(=O)C(C)(C)C -1.34%
CCc1c(C)nc(N)nc1Cl -2.74%
CCOC(=O)C(Sc1cc(C)nc(N)n1)C(C)=O (stereo unspecified) 0.9%
COc1cc2c(cc1OC)C(C)=NCC2 5.87%
COc1cc2c(cc1OC)C(c1ccccc1)=NCC2 3.03%
Cc1cc(OCC(=O)OCC(=O)Nc2cc(S(=O)(=O)N3CCOCC3)ccc2Cl)ccc1Cl 2.85%
CCOC(=O)CN1C(=N)N(c2nc(NC(C)C)nc(NC(C)C)n2)CC1=O 7%
CCOC(=O)Cc1csc(NC(=O)CSc2nnnn2-c2ccc(CC)cc2)n1 8.91%
Cc1ccc(NC(=O)CCNC(=O)Nc2ccccc2)cc1S(=O)(=O)N(C)C 2.28%
Cc1ccc(NC(=O)CCNC(=O)c2ccccc2Cl)cc1S(=O)(=O)N(C)C 2.79%
CCN1/C(=N\N)c2cccc3cccc1c23 13.1%
CN1C(=O)N(C)c2cccc3cccc1c23 6.07%
Cc1oc(-c2cccc(F)c2)nc1CN1CCCN(C(=O)c2ccco2)CC1 9.79%
CCCCn1c(N)c(N(Cc2ccccc2OC)C(=O)C(C)Oc2ccc(Cl)cc2)c(=O)[nH]c1=O (stereo unspecified) 3.24%
Cc1ccc(S(=O)(=O)N(C)Cc2ccc(C(=O)NN=C(CC(C)C)CC(C)C)cc2)cc1 7.07%
CCn1cnc2c(Nc3cccc(Cl)c3)nc(C#N)nc21 12.9%
O=C(NCc1ccco1)c1ccccc1 4.89%
O=C(NCC1CCCO1)c1ccccc1 (stereo unspecified) -0.11%
O=C(Cn1c(C(=O)NCCCN2CCOCC2)cc2sccc21)c1ccccc1 29.1%
O=C(NCc1ccco1)c1cc2sccc2n1Cc1ccccc1 12.8%
CN1CCc2c(n(CC(O)CNCc3ccccc3)c3ccccc23)C1=O (stereo unspecified) 8.39%
COc1cc(C(F)(F)F)c(C(=O)N(C)Cc2ccc(Cl)c(Cl)c2)cn1 5.07%
